Values without a mark were called inactive.
system: Pseudomonas aeruginosa PA14 dppA1-A5 penta mutant + pBBR5.DppA1 (PA14_58350); assay: respiration area under curve with compound as sole nitrogen source, 24 h (OmniLog AUC (arbitrary units)); higher = more respiration / better utilisation as nitrogen source
Method: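 Biolog Phenotype MicroArray plates PM6-PM8: each di/tripeptide is the sole nitrogen source. Tetrazolium reduction was read in the OmniLog for 24 h at 37°C and summarised as area under the respiration curve (arbitrary units). Values below 2000 count as no respiration. Strain is the SBP penta mutant complemented with DppA1 on a plasmid under its native promoter. Lys/His/Cys peptides are excluded.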

SMILES | respiration area under curve
CC(C)C[C@@H](NC(=O)CNC(=O)CN)C(=O)O (plate: PM8) | 232
CC(C)C[C@H](NC(=O)CNC(=O)CN)C(=O)O (plate: PM8) | 3880 (active)

Source: the supplement of paper PMC4206461
